Reference: PubChem BioAssay AID1851 (National Center for Advancing Translational Sciences (NCATS), 2009)
About 5,100 (32%) of roughly 16,000 compounds were called active. Not shown: some 25% with an inconclusive outcome. Some of the results follow. A number with no mark means an inactive call. Calls follow the shape of the dose curve; as a rule, active = well fitted curve in the direction sought with a large enough effect; inconclusive = small, poorly fitted or top-dose-only effect, or effect the other way; inactive = no such curve, though single readings can be large or run the other way.

What follows are compounds tested against Cytochrome P450 3A4 (Homo sapiens) (UniProt P08684) (assay: Cytochrome panel assay with activity outcomes). Conditions: recombinant CYP, pro-luciferin dealkylation, luminescence, p450-cyp3a4; series mostly up to 57.1 µM; activity, negative = inhibition: at the top concentration.
Sequence of Cytochrome P450 3A4 (Homo sapiens) (P08684 whole entry, looked up): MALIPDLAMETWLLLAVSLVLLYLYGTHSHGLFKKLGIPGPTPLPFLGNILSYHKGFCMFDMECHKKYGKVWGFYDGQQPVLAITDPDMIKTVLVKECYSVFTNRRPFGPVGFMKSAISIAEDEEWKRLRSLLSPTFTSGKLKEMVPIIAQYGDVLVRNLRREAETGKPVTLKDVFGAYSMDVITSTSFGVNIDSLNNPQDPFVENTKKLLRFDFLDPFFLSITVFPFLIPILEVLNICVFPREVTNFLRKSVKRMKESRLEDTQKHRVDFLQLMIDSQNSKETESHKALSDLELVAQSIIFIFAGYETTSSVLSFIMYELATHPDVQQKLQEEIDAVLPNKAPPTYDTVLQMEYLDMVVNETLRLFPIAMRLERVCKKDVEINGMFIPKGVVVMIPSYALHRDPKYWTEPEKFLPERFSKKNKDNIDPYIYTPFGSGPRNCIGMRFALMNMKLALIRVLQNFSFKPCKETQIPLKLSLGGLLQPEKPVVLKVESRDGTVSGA
% is scaled to controls: 0 for no effect and ±100 for the full control effect.

Structure (SMILES) | activity, negative = inhibition | AC50
CCOc1c2ccc(C(=O)NCCCCc3ccccc3)cc2nn1C |  | inactive
CC(C)NC(=O)N1CCCC2(CCN(S(=O)(=O)c3ccccc3)CC2)C1 |  | 7.94 µM (active)
c1csc(CNc2nc(-c3ccc4c(c3)OCO4)nc3ccccc23)c1 |  | 1 µM (active)
O=C(CN1CCN(S(=O)(=O)c2ccc(Cl)cc2)CC1)Nc1ccc2c(c1)OCO2 |  | 1 µM (active)
CC(C)(CC(=O)N1CCN(c2ccc(Cl)cc2)CC1)CC1=NS(=O)(=O)c2ccccc2N1 |  | 2.51 µM (active)
NCCNc1ncnc2ccc(Cl)cc12 | -27.5% [at 11.4 µM] | 
COc1ccc2[nH]cc(CCNc3cc(-c4cccc(C#N)c4)ncn3)c2c1 |  | 3.98 µM (active)
O=C(c1cc(C(F)(F)F)cc(C(F)(F)F)c1)N1CCC2(CC1)CN(Cc1ccccc1)C2 | 1.61% | 
N[C@H](C(=O)O)c1nn[nH]n1 | -1.46% | 
COC(=O)CNC(=O)CN1C(=O)N(c2ccc(Cl)cc2)C(N(O)C(=O)Nc2ccc(Cl)cc2)C1(C)C (centres undefined) |  | 4.47 µM (active)
CC(C)C(NS(=O)(=O)c1cccs1)C(=O)NCCN1CCN(c2ccccc2)CC1 (centres undefined) |  | 5.01 µM (active)
Cc1cnc(CNc2nc(-c3cccnc3)nc3ccccc23)cn1 |  | 3.98 µM (active)
CC(=O)Nc1c2c3c(cccc3n(C)c1=O)C(=O)c1ccccc1-2 |  | 17.8 µM (active)
Clc1ccc(Cc2nc(-c3cccnc3)no2)cc1 |  | 2.51 µM (active)
CCNc1ncc2nc(-c3ccc(Cl)cc3)c(=O)n(C)c2n1 |  | inactive
Cc1cnc(CNc2ccnc(-c3cccnc3)n2)cn1 |  | 5.01 µM (active)
O=C(NCCc1ccc(Cl)cc1)c1ncn[nH]1 | -0.238% [at 2.29 µM] | 
CN(C)CC(O)COc1ccc(C(C)(C)c2ccc(OCC(O)CN(C)C)cc2)cc1 (centres undefined) | 0.345% | 
COC(=O)c1ccc(NC(C)=O)o1 | -12.1% | 
C[N+]1(CCOc2ccc([N+](=O)[O-])cc2)CCOCC1 | -1.53% | 
c1ccc(N2CCN(CCCOc3ccc4c(c3)OCO4)CC2)cc1 |  | 3.16 µM (active)
COCCCNC(=O)CCC(=O)Nc1ccc2nc(N3CCOCC3)cc(C)c2c1 |  | 12.6 µM (active)

Structure (SMILES) | activity, negative = inhibition | AC50
CN1CCc2c(sc3c2c(=O)n(-c2ccccc2)c2nncn32)C1 | 23.3% | 
C#CCCCCCCCCCCCCCCCC(=O)O | -17.5% | 
Cc1nn(-c2ccccc2)c(Cl)c1/C=N/NC(=O)c1ccco1 | 6.52% | 
CCn1c2ccccc2c2cc(NC(=O)C(C)Oc3ccc(OC)cc3)ccc21 (centres undefined) |  | 6.31 µM (active)
CC1=NC(C)(C)Cc2ccccc21 | -15.9% | 
Cc1noc(C)c1C(=O)N1CCC[C@@]2(CCN(c3ncccn3)C2)C1 | -27.9% | 
COc1cccc(OCc2nnc(SCC(=O)NCc3ccco3)n2C)c1 | 12.8% [at 2.29 µM] | 
S=c1c2[nH]cnc2ncn1CCSc1ncnc2nc[nH]c12 | -9.42% [at 11.4 µM] | 
CN(C)c1ncc2nc(-c3ccc(F)cc3)c(=O)n(C)c2n1 | 18.7% | 
Cc1cc(C(=O)N[C@@H](c2ccccc2)[C@]2(C)C[C@H]2[C@@H](C)C(=O)Nc2ccc3ccccc3c2)n(C)n1 |  | 0.794 µM (active)
NC(=O)c1nn(-c2ccccc2)c(=O)cc1O | 19% | 
COc1cccc(NC(=O)c2oc3ccccc3c2NC(C)=O)c1 |  | 11.2 µM (active)
COc1ccc(C(C)=O)c(OC(=O)c2ccco2)c1 | -5.71% | 
OCCN1CCN(C(=S)c2ccc(Br)cc2)CC1 | 0.405% | 
CN(Cc1ccco1)c1ccnc(-c2ccccc2C(F)(F)F)n1 | -0.303% | 
Cc1cc(C)nc(SCCc2cccc[n+]2C)n1 | -11% [at 11.4 µM] | 
O=C(NNC(=O)c1ccccc1-n1cccc1)c1ccc(Cl)c(Cl)c1 |  | 15.8 µM (active)
O=C(OCc1ccc(Cl)cc1Cl)c1cccnc1Cl | -0.666% | 
O=C(COc1ccc(Cl)cc1Cl)N/N=C/CCc1ccccc1 |  | 11.2 µM (active)
O=S(=O)(c1ccccc1)N1CCC2(CC1)CN(Cc1ccccc1)C2 | 11.6% | 
Cc1ccc(S(=O)(=O)O/N=C2/CCCc3occc32)cc1 | 1.14% | 
CCC/C=C(\CCC)C(NS(=O)(=O)c1ccc(Cl)cc1)c1ccccc1 (centres undefined) |  | 7.94 µM (active)

Structure (SMILES) | activity, negative = inhibition | AC50
CCCS(=O)(=O)N1CCCC(C(=O)NCCCN2CCN(c3cccc(Cl)c3)CC2)C1 (centres undefined) | -22.1% | 
O=C(CN1C(=O)c2ccccc2C1=O)NC1(C(=O)O)CCCC1 | -10.2% [at 11.4 µM] | 
Cc1ccccc1CSc1nccn1-c1ccccc1 |  | 5.01 µM (active)
Cc1cc(C(=O)NCc2ccccc2)no1 | -13.3% | 
CN(C)c1ccc(/C=C2/C(=O)Nc3ccccc32)cc1 |  | 10 µM (active)
O=C(NC1CCCC1)c1cccnc1N1CCCCCC1 |  | 14.1 µM (active)
CCC(=S)/C=C1\Sc2ccc3ccccc3c2N1CCCS(=O)(=O)O | -15.7% | 
O=C(O)[C@H](CCc1ccccn1)c1ccccc1 | 0.483% [at 11.4 µM] | 
NNC(=O)c1ccc[n+](CCc2ccccc2)c1 | -7.56% [at 11.4 µM] | 
CCCCc1nc(SCC(=O)Nc2ncccn2)n[nH]1 | -1.67% | 
Cc1cc(OC(=O)c2ccc(Cl)cc2Cl)nc(C)n1 | -8.46% | 
CCOC(=O)c1c(C)nc2c(c1-c1ccccc1)C(=O)CC(C)(C)C2 | -29.8% | 
Cc1nnsc1SCC(=O)O | -4.96% | 
Cc1c(Br)c([N+](=O)[O-])nn1CC(=O)NCc1ccccn1 | 5.47% | 
O=C(Cn1nnc(-c2ccccc2)n1)OCc1ccccc1 | -7.55% | 
O=c1cnc2cncnc2n1Cc1ccccc1Cl | -25.7% | 
O=c1c(-c2ccc(Cl)cc2)nc2cnc(N3CCNCC3)nc2n1Cc1cccs1 |  | 5.01 µM (active)
Cc1sc(N/N=C/c2cccnc2)nc1-c1ccccc1 | 20.5% [at 2.29 µM] | 
C[C@]1(c2ccccc2)OC(C(=O)O)=CC1=O | -9.78% | 
Cc1ccc(/C=C2\Sc3ccccc3C2=O)s1 |  | 20 µM (active)
